The record followed here is PubChem BioAssay (NCI).

Assay [1] is described as follows: NCI Yeast Anticancer Drug Screen. Data for the rad50 strain (AID 155).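 Also: 0% = growth of vehicle-only cultures of the same strain.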 The settings on record: S. cerevisiae rad50 strain growth inhibition, hits give high values. The method in brief:
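Compounds were tested on a yeast strain with an engineered DNA damage repair alteration; the reported value is growth inhibition normalised to vehicle treatment.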

A short description of assay [2]: NCI Yeast Anticancer Drug Screen. Data for the mec2-1 strain (AID 157). The settings on record: S. cerevisiae mec2-1 strain, hits give high values. An outline of the steps: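 Test agents were screened against the mec2-1 yeast strain, with defined DNA repair or cell cycle alteration. Growth was scored as inhibition against vehicle-only controls.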
Assay [3] in a line: NCI Yeast Anticancer Drug Screen. Data for the sgs1 mgt1 strain (AID 161).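 Also: 0% = growth of cultures given vehicle only.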 The settings on record: S. cerevisiae sgs1 mgt1 strain, hits give high values. An outline of the steps: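 Read-out: growth inhibition vs vehicle controls. Cells: mutant yeast strain deficient in DNA damage repair.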
The nature of assay [4]: NCI Yeast Anticancer Drug Screen. Data for the cln2 rad14 strain (AID 165).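 Also: 0% = growth equal to vehicle treated cultures.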 Conditions: S. cerevisiae cln2 rad14 strain, hits give high values. The method in brief:
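Growth of compound-exposed yeast (cln2 rad14 genotype) measured and expressed as inhibition relative to vehicle.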

Assay [5] can be described thus: NCI Yeast Anticancer Drug Screen. Data for the bub3 strain (AID 167). The settings on record: S. cerevisiae bub3 mutant strain, hits give high values. An outline of the steps:
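Growth of a checkpoint-deficient yeast mutant is measured after compound exposure. Values represent inhibition relative to vehicle.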

Assay [6] in a line: NCI Yeast Anticancer Drug Screen. Data for the mlh1 rad18 strain (AID 175). The settings on record: S. cerevisiae mlh1 rad18 strain growth inhibition, hits give high values. The method in brief:
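In this whole-cell yeast screen, a strain with altered DNA damage repair is challenged with compound, and its growth is measured against matched vehicle-treated controls.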

Where [7] appears, read: at 5.0 µM (retest, dose inferred, filed as 0.5).
Setting [8] is: at 50.0 µM (retest, dose inferred, filed as 5.0).

Each structure is given as a SMILES string. Compounds without any hit were thinned out: in the full panel of roughly 79,000, 15% have a hit. Unmarked numbers belong to inactive results. Calls of active or inactive are those of the source. Rule as the data show it: active = growth inhibition above about 70%; inactive = the rest.

With `O=c1ccccc(Br)c1O`, the growth inhibition in assay [1] (setting [7]) is 12%; in assay [1] (setting [8]), 97% (active); in assay [1] (at 50.0 µM), 98.7% (active); in assay [2] (setting [7]), 10%; in assay [2] (setting [8]), 93% (active); in assay [2] (at 50.0 µM), 97.8% (active). In addition, the growth inhibition in assay [3] (setting [7]) is 6%; in assay [3] (setting [8]), 97% (active); in assay [3] (at 50.0 µM) it was 99.6% (active); in assay [4] (setting [7]) it was 19%; in assay [4] (setting [8]), 87% (active); in assay [4] (at 50.0 µM), 93.1% (active). Further, the growth inhibition in assay [5] (setting [7]) is 8%; in assay [5] (setting [8]), 98% (active); in assay [5] (at 50.0 µM) it was 97.6% (active); in assay [6] (setting [7]), 9%; in assay [6] (setting [8]), 97% (active); in assay [6] (at 50.0 µM), 98.9% (active).

For `COC1C=COC2(C)Oc3c(C)c(O)c4c(O)c(c(C5SCCS5)c(O)c4c3C2=O)NC(=O)C(C)=C/C=C\C(C)C2OC(C)(C)OC(C2C)C(C)C(OC(C)=O)C1C` (configuration not stated), the growth inhibition in assay [1] (setting [7]) was 5%; in assay [1] (setting [8]), 83% (active); in assay [1] (at 50.0 µM), 86.7% (active); in assay [2] (setting [7]) it was 8%; in assay [2] (setting [8]), 93% (active); in assay [2] (at 50.0 µM) it was 93.6% (active). Besides, the growth inhibition in assay [3] (setting [7]) is -2%; in assay [3] (setting [8]) it was 36%; in assay [3] (at 50.0 µM), 90.8% (active); in assay [4] (setting [7]) it was 20%; in assay [4] (setting [8]) it was 93% (active); in assay [4] (at 50.0 µM), 90.3% (active). Besides, the growth inhibition was 5% in assay [5] (setting [7]); 95% (active) in assay [5] (setting [8]); 83.8% (active) in assay [5] (at 50.0 µM); 9% in assay [6] (setting [7]); 92% (active) in assay [6] (setting [8]); 87.8% (active) in assay [6] (at 50.0 µM).

As for `COC(=O)c1cc(OC)c(OC)c(OC)c1`, the growth inhibition in assay [1] (setting [7]) is 4%; in assay [1] (setting [8]) it was 72% (active); in assay [1] (at 50.0 µM), 4.25%; in assay [2] (setting [7]), 1%; in assay [2] (setting [8]) it was 18%; in assay [2] (at 50.0 µM) it was -0.5%. In addition, the growth inhibition in assay [3] (setting [7]) was 2%; in assay [3] (setting [8]), 29%; in assay [3] (at 50.0 µM), -13.1%; in assay [4] (setting [7]), 2%; in assay [4] (setting [8]) it was 60%; in assay [4] (at 50.0 µM), -23.3%. Further, the growth inhibition is 2% in assay [5] (setting [7]); 70% (active) in assay [5] (setting [8]); 36.9% in assay [5] (at 50.0 µM); -1% in assay [6] (setting [7]); 48% in assay [6] (setting [8]); 0.25% in assay [6] (at 50.0 µM).

`O=C(c1ccc([N+](=O)[O-])cc1)N1CCCSC1=S`: the growth inhibition in assay [1] (setting [7]) is 19%; in assay [1] (setting [8]), 27%; in assay [1] (at 50.0 µM), 26.8%; in assay [2] (setting [7]), -7%; in assay [2] (setting [8]) it was 12%; in assay [2] (at 50.0 µM), 22.2%. Besides, the growth inhibition was 10% in assay [3] (setting [7]); 21% in assay [3] (setting [8]); 31.6% in assay [3] (at 50.0 µM); 21% in assay [4] (setting [7]); 27% in assay [4] (setting [8]); 27.2% in assay [4] (at 50.0 µM). The growth inhibition is 6% in assay [5] (setting [7]); 11% in assay [5] (setting [8]); 16% in assay [5] (at 50.0 µM); 11% in assay [6] (setting [7]); 31% in assay [6] (setting [8]); 60.5% in assay [6] (at 50.0 µM).

As to `O=C(CCl)Oc1c(Br)cc(-c2ccccc2)cc1Br`, the growth inhibition in assay [1] (setting [7]) was 32%; in assay [1] (setting [8]), 95% (active); in assay [1] (at 50.0 µM), 77.3% (active); in assay [2] (setting [7]) it was 42%; in assay [2] (setting [8]) it was 99% (active); in assay [2] (at 50.0 µM) it was 56.1%. Moreover, the growth inhibition in assay [3] (setting [7]) was 65%; in assay [3] (setting [8]), 99% (active); in assay [3] (at 50.0 µM), 88.8% (active); in assay [4] (setting [7]) it was 57%; in assay [4] (setting [8]), 97% (active); in assay [4] (at 50.0 µM), 41.9%. Further, the growth inhibition in assay [5] (setting [7]) was 30%; in assay [5] (setting [8]) it was 98% (active); in assay [5] (at 50.0 µM), 16.9%; in assay [6] (setting [7]) it was 73% (active); in assay [6] (setting [8]), 95% (active); in assay [6] (at 50.0 µM), 82.2% (active).

Regarding `CC(=O)c1c(CO[N+](=O)[O-])n([O-])c2ccccc2[n+]1=O`, the growth inhibition in assay [1] (setting [7]) is 11%; in assay [1] (setting [8]), 60%; in assay [1] (at 50.0 µM), 69.4%; in assay [2] (setting [7]) it was 7%; in assay [2] (setting [8]), 20%; in assay [2] (at 50.0 µM) it was 13.6%. Also, the growth inhibition in assay [3] (setting [7]) was 13%; in assay [3] (setting [8]) it was 40%; in assay [3] (at 50.0 µM), 42.5%; in assay [4] (setting [7]), -1%; in assay [4] (setting [8]) it was 17%; in assay [4] (at 50.0 µM), 22%. Moreover, the growth inhibition was -1% in assay [5] (setting [7]); -4% in assay [5] (setting [8]); 15.7% in assay [5] (at 50.0 µM); 1% in assay [6] (setting [7]); 33% in assay [6] (setting [8]); 45.9% in assay [6] (at 50.0 µM).

`COC(=O)c1cc(C)c2sc3ccccc3c2c1C`: the growth inhibition was -13% in assay [1] (setting [7]); 29% in assay [1] (setting [8]); 73.1% (active) in assay [1] (at 50.0 µM); -8% in assay [2] (setting [7]); 23% in assay [2] (setting [8]); 5.3% in assay [2] (at 50.0 µM). Besides, the growth inhibition in assay [3] (setting [7]) was -7%; in assay [3] (setting [8]), 51%; in assay [3] (at 50.0 µM) it was 75.2% (active); in assay [4] (setting [7]) it was -8%; in assay [4] (setting [8]), 16%; in assay [4] (at 50.0 µM) it was -24.1%. Also, the growth inhibition is -21% in assay [5] (setting [7]); 21% in assay [5] (setting [8]); 31.4% in assay [5] (at 50.0 µM); -3% in assay [6] (setting [7]); 38% in assay [6] (setting [8]); 61.5% in assay [6] (at 50.0 µM).

As for `CC(N)C(O)c1ccc2ccc3ccccc3c2c1` (configuration not stated), the growth inhibition in assay [1] (setting [7]) was -35%; in assay [1] (setting [8]), 96% (active); in assay [1] (at 50.0 µM) it was 63.7%; in assay [2] (setting [7]), 0%; in assay [2] (setting [8]), 96% (active); in assay [2] (at 50.0 µM), 3.65%. Besides, the growth inhibition in assay [3] (setting [7]) is 0%; in assay [3] (setting [8]), 96% (active); in assay [3] (at 50.0 µM), 64.8%; in assay [4] (setting [7]), -13%; in assay [4] (setting [8]), 36%; in assay [4] (at 50.0 µM) it was 38.7%. The growth inhibition in assay [5] (setting [7]) was 6%; in assay [5] (setting [8]), 97% (active); in assay [5] (at 50.0 µM), 66.9%; in assay [6] (setting [7]), 11%; in assay [6] (setting [8]), 98% (active); in assay [6] (at 50.0 µM), 58.1%.

For the compound `CCOc1c(Br)cc(Br)cc1/C=N/NS(=O)(=O)c1ccc(C)cc1`, the growth inhibition in assay [1] (setting [7]) is 41%; in assay [1] (setting [8]) it was 90% (active); in assay [1] (at 50.0 µM), 75.7% (active); in assay [2] (setting [7]), 26%; in assay [2] (setting [8]), 88% (active); in assay [2] (at 50.0 µM), 74.5% (active). Moreover, the growth inhibition in assay [3] (setting [7]) was 38%; in assay [3] (setting [8]), 90% (active); in assay [3] (at 50.0 µM), 82.2% (active); in assay [4] (setting [7]) it was 30%; in assay [4] (setting [8]) it was 87% (active); in assay [4] (at 50.0 µM), 82.6% (active). Besides, the growth inhibition is 45% in assay [5] (setting [7]); 85% (active) in assay [5] (setting [8]); 72.2% (active) in assay [5] (at 50.0 µM); 48% in assay [6] (setting [7]); 91% (active) in assay [6] (setting [8]); 75% (active) in assay [6] (at 50.0 µM).
